Inconclusive results are not listed. Active and inactive are the calls of the source. Calls follow the shape of the dose curve; as a rule, active = well fitted inhibition curve with a large enough effect; inconclusive = small, poorly fitted or top-dose-only effect; inactive = no such curve, though single readings can be large or run the other way.
assay: Counterscreen qHTS for Identification of Calcium Integrin Binding Protein 1 (CIB1) Competitor; conditions: series mostly up to 114 µM; activity, negative = inhibition: at the top concentration
Source text: Assay Provider: Ulhas P. Naik, PhD
Sidney Kimmel Medical College
Thomas Jefferson University, Philadelphia, PA
Primary function of platelets is to maintain hemostasis. At the site of vascular injury, platelets adhere to adhesive proteins such as collagen and von Willebrand factor. Adherent platelets are activated and generate soluble platelet agonists such as thrombin, ADP and thromboxane A2. Following exposure of circulating platelets to these agonists, results in platelet shape change, granule secretion and activation of platelet integrin alphaIIb-beta3. Ligand binding to activated integrin alphaIIb-beta3 triggers outside-in signaling, leading to platelet aggregation, stabilization of platelet plug, and clot retraction. Upon atherosclerotic plaque rupture also causes platelet plug formation, which underlies a number of cardiovascular diseases such as myocardial infraction and stroke. A number of anti-platelet drugs such as aspirin, clopidogrel, prasugrel, vorapaxar, and eptifibatide are currently available to prevent the thrombotic complications. However, these anti-platelet agents have several limitations including inherent variability in individual responses, developing resistance, and serious bleeding side effects. For these reasons they are not suitable for long-term protection. Based on the experiences with current anti-platelet drugs, it appears that the most useful therapeutic approach is to intersect the secondary responses such as integrin outside-in signaling or recruitment of platelets by TxA2 and secreted ADP. Compounds, which can largely preserve the primary hemostatic function of platelets but inhibit secondary response will be most desired therapeutic agents for treatment of cardiovascular disease.
CIB1 is a calcium integrin binding protein, which specifically interact with the alphaIIb subunit of integrin alphaIIb-beta3. Binding of CIB1 to alphaIIb regulates the outside-in signaling in platelets, which is needed for thrombus stabilization and thrombus growth. […] Therefore, we propose that discovery of a small molecule that can prevent the association of CIB1 and alphaIIb-beta3 will be a potential anti-platelet agent that can block the thrombus formation without undue effect on hemostasis.
To develop fluorescence polarization (FP) assay using fluorescently labeled alphaIIb peptide and CIB1 protein. Using FP assay characterize the binding affinity, competitive inhibition, and acceptable Z factor (0.5 to1) in order to perform the HTS to identify small molecule compound that can prevent CIB1 binding to platelet integrin alphaIIb-beta3. Active compounds were re-acquired and validated using confirmatory and counterscreens (using 100 nM scrambled peptide).
[1] Naik MU, Nigam A, Manrai P, et al. CIB1 deficiency results in impaired thrombosis: the potential role of CIB1 in outside-in signaling through integrin alpha IIb beta 3. J Thromb Haemost. 2009;7(11):1906-1914. doi:10.1111/j.1538-7836.2009.03581.
SEQUENCE No. (1, 2, 3, etc.); […] (e.g., Cells, Incubation, Reagent, etc.); VALUE and DESCRIPTION.
1; Reagent; 3 uL; Protein or buffer (4/3x)
2; Compound; 46 nL; Control inhibitor / compound library
3; Time; 15 min; Room temperature incubation
4; Reagent; 1 uL; Fluorescent labeled peptide (4x)
5; Time; 1000 rpm; Centrifuge
6; Time; 15 min; Room temperature incubation
7; Detection; Ex 480/ Em 540; ViewLux Fluorescence Read
NOTES (numbers refer to sequence above)
1; Protein Mixture: C1B1-GST (final concentrations of 1 uM). Buffer composition: 5 mM HEPES pH 7.4, 125 mM NaCl, 5 mM CaCl2, 0.01% Tween20.
2; Control Inhibitor: unlabeled peptide (final concentration range 17.4 nM to 572 uM). Compound Library final concentration range 18.3 nM to 114 uM.
3; Room temperature incubation.
4; Fluorescent Labeled Peptide: FITC-alphaIIb (final concentration of 100 nM). Sequence of Scrambled peptide: Acetyl-[…]-FITC (purity is 95.37%).
6; Room temperature incubation.
[…]
% is scaled to controls: 0 for no effect and ±100 for the full control effect; potency is read from the fitted curve at half-maximal effect.

SMILES | activity, negative = inhibition | Potency
O=c1oc2ccccc2c(O)c1C(CC(O)c1ccc(-c2ccc(Br)cc2)cc1)c1ccccc1 (stereo not given) | 79.8% (inactive) | 
COc1nn(CSP(=S)(OC)OC)c(=O)s1 | -8.92% [at 229 µM] (inactive) | 
CCCCCCCCCCCCCCCC[N+](C)(C)C | 4.61% (inactive) | 
Cc1ccc([N+](=O)[O-])[c]2c1[O][Hg]2 | 131% (inactive) | 
S=C(SSC(=S)N1CCCCC1)N1CCCCC1 | 19.7% (inactive) | 
CC(=O)[O][Hg][c]1ccccc1 | 130% (inactive) | 
N[C@@H](Cc1ccc(Oc2cc(I)c(O)c(I)c2)c(I)c1)C(=O)O | -9.7% (inactive) | 
O=c1c(C2CC(c3ccc(-c4ccc(Br)cc4)cc3)Cc3ccccc32)c(O)sc2ccccc12 (stereo not given) | 88.6% (inactive) | 
CC1=C(O)C(=O)C=C2C1=CC=C1[C@@]2(C)CC[C@@]2(C)[C@@H]3C[C@](C)(C(=O)O)CC[C@]3(C)CC[C@]12C |  | 44.7 µM (active)
O=C1C(I)=CC(=C(c2cc(I)c(O)c(I)c2)c2ccccc2C(=O)O)C=C1I | 334% (inactive) | 
COC[C@H]1OC(=O)c2coc3c2[C@@]1(C)C1=C(C3=O)C2CCC(=O)[C@@]2(C)C[C@H]1OC(C)=O (stereo not given in full) | -9.28% (inactive) | 
C[CH2][Hg][S]c1ccccc1C(=O)O | -2.63% (inactive) | 
CN(C)C(=S)SSC(=S)N(C)C | 1.45% (inactive) | 
CN(C)CCc1c[nH]c2cccc(O)c12 |  | 89.1 µM (active)
O=C1OC(c2ccc(O)c(S(=O)(=O)O)c2)(c2ccc(O)c(S(=O)(=O)O)c2)c2c(Br)c(Br)c(Br)c(Br)c21 | 42.2% (inactive) | 

— PubChem BioAssay AID1508619 (National Center for Advancing Translational Sciences (NCATS), 2020)
